Among all 310,000 compounds or so, about 1,500 (0.48%) were called active.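 How the source made its calls: active means binding more than 3 SD below its plate's average and above zero; inconclusive means below that plate limit but binding exactly zero; inactive means the rest.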 What follows is part of a selection rich in actives, with near analogues and random picks from the rest.
biological target: Desmoglein-3 (Homo sapiens) (UniProt P32926); test: inhibitors of pemphigus antibody binding to DSG3, primary screen, biochemical, bead-based, flow cytometry, scFv-GFP (AID 588358); settings: DSG3-coupled beads, scFv-anti-DSG3-GFP binding, at 10 µM, stronger effect = lower value;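 further: hits lower antibody fragment binding to DSG3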
Sequence (P32926 whole entry, looked up, the tested form may be a part): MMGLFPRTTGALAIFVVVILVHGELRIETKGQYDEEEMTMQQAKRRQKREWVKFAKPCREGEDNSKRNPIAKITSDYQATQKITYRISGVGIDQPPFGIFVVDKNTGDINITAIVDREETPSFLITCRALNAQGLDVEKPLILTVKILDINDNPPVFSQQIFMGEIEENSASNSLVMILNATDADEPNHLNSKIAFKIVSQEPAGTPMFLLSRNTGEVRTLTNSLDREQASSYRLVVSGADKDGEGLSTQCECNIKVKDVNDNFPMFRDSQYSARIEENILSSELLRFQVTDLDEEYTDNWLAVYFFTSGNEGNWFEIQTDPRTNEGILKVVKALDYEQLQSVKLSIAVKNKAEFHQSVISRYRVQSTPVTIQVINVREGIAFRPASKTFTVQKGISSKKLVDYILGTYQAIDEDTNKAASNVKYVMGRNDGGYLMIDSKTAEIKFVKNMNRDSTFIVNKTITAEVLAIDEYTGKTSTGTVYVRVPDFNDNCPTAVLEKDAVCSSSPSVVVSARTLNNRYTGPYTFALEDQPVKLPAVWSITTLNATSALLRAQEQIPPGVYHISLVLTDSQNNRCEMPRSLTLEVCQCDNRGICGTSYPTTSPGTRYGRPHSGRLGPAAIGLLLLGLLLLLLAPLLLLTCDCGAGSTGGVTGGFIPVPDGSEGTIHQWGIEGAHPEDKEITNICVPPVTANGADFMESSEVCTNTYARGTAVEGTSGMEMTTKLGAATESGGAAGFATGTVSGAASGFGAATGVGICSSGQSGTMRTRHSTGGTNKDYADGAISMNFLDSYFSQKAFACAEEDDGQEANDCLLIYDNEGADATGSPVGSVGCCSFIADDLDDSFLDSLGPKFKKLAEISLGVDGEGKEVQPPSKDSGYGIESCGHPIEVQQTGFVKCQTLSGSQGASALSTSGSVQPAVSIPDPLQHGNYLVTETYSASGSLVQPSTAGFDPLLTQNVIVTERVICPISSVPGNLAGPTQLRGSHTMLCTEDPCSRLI

Binding (percent of control), inactive:
Cc1ccnc(SC2CC(=O)N(c3ccccc3)C2=O)n1 (stereo unspecified) 95.7%
OCC1OC(n2cnc3c(N4CCCC4)ncnc32)C(O)C1O (stereo unspecified) 102%
COc1ccc([C@H]2C[C@@H](n3cc(COC(=O)c4ccccc4)nn3)[C@H](O)CN2C(=O)c2cccs2)cc1 106%
CCOC(=O)C(C(=O)c1ccccc1)C(c1ccccc1)c1nccc2ccccc12 (stereo unspecified) 108%
O=C(NCCS(=O)(=O)N1CCN(c2ccccc2)CC1)c1cc(=O)c2ccccc2o1 99.7%
CCC(C(=O)N1CCOCC1)n1c(C(=O)OC)cc2occc21 (stereo unspecified) 99.3%
COc1ccc(CN2C(=O)C(CC(=O)NC3CCCCC3)CC(C(=O)N3CCOCC3)=C2C)cc1 (stereo unspecified) 102%
COc1ccccc1C(=O)NC(=S)Nc1ccc(N2CCOCC2)cc1 101%
O=C(COC(=O)c1ccc(S(=O)(=O)N2CCCCCC2)cc1)Nc1ccccc1C(F)(F)F 109%
CCOc1ccc(NS(=O)(=O)c2ccc(C(=O)NCC3CCCO3)cc2)cc1 (stereo unspecified) 100%
CCOC(=O)c1c(NC(=O)COC(=O)c2ccc(S(=O)(=O)C(F)F)cc2)sc(C(=O)N(C)C)c1C 100%
O=C(Nc1cc(F)ccc1F)c1ccc2c(=O)n3c(nc2c1)CCC3 98.5%
O=c1[nH]c(-c2cccs2)nc2ccccc12 98.9%
Cc1ccc(NC(=O)Cn2c(C)csc2=O)cc1 92.9%
COc1cc(C=NC2CCCCC2)ccc1O 106%
O=C(Cc1cccs1)Nc1nnc(C2CC2)s1 125%
Cc1cc(Nc2ccc(C)c(C)c2)n2ncnc2n1 95%
Cc1ccccc1C#CC1=CC(=O)CC(C)(C)C1 97.5%
COc1ccc(-c2cc(C(=O)NCCCn3ccnc3)no2)cc1 104%
Nc1nc(SCC(=O)N2CCN(S(=O)(=O)c3ccc(Cl)cc3)CC2)n[nH]1 104%
CCN(CC)C(=O)C1=C(C)N(Cc2ccc(OC)cc2)C(=O)C(CC(=O)NCCCCc2ccccc2)C1 (stereo unspecified) 109%
O=S1(=O)CCN(Cc2ccccc2)CC1 96.1%
CN(CCOc1ccccc1)C(=O)c1cc(-c2ccco2)nc2ccccc12 105%
Cc1ccc(Cc2c(-c3ccccc3)nc3ccc(Cl)cn23)cc1 105%
CCN(C(=O)Nc1cccc2ccccc12)c1ccccc1 103%
Cc1ccccc1OS(=O)(=O)c1cccc([N+](=O)[O-])c1 100%
COc1ccc(CCC(=O)N2CCN(S(=O)(=O)c3ccc(OC)cc3)CC2)cc1 96.6%
CCC(=O)Nc1ccc(C(=O)NNC(=O)c2ccc(Cl)cc2)cc1 103%
O=S(=O)(c1ccc(-c2ccccc2)cc1)N1CCCC1 95.9%
COCC1CCCCN1C(=O)c1cc(COc2ccc(C)c(C)c2)on1 (stereo unspecified) 101%
COc1ccc([C@H]2N[C@]3(CCCN(CC4CCCCC4)C3=O)[C@H]3C(=O)N(C)C(=O)[C@@H]23)cc1 106%
Cc1cc2cc3n(c2nn1)N=C(Cl)CC3 104%
CCN(CC)C(=O)C1=C(C)N(Cc2ccc(F)cc2)C(=O)C(CC(=O)NC2CCCC2)C1 (stereo unspecified) 109%
Cc1cnc(C(=O)OCC(=O)Nc2ccc(Cl)cc2Cl)cn1 113%
Cn1ncc([N+](=O)[O-])c1C(=O)Nc1cc(Cl)ccc1Cl 102%
Cc1ccc(S(=O)(=O)/N=C2\C=C(NS(=O)(=O)c3ccc(C)cc3)C(=O)c3ccccc32)cc1 97.2%
Cc1ccc(NC(=O)CN(C)Cc2ccc(F)cc2)c([N+](=O)[O-])c1 93.5%
CCN(CC)C(=O)C1=C(C)N(Cc2ccccc2)C(=O)C(CC(=O)NC(c2ccccc2)c2ccccc2)C1 (stereo unspecified) 107%
CN1OC[C@@H]2CN(C(=O)c3ccc(-c4ccccc4)cc3)[C@H](c3ccc(-c4cccc(F)c4)cc3)C[C@@H]21 98.8%
COc1cc(NC(=O)C2=C(C)OCCS2)c(Cl)cc1C(=O)NCCCN1CCCC(C)C1 (stereo unspecified) 105%
COc1cccc(-c2nc(CS(=O)CC(=O)NCc3ccc(F)cc3)c(C)o2)c1 (stereo unspecified) 93.3%
C[C@@H]1CN([C@@H](C)CO)C(=O)c2c(c3ccccc3n2C)-c2ccccc2CO[C@H]1CN(C)C(=O)C1CC1 101%
CC(C)CNS(=O)(=O)c1ccc(C(=O)Nc2ccc3c(c2)OCO3)cc1 85.2%
CCOc1cc(N2CCOCC2)c(OCC)cc1NC(=O)C1=NN(c2cccc(C)c2)C(=O)CC1 102%
Cc1cccc(NC(=O)CSCC(=O)Nc2nnc(C3CC3)s2)c1 105%
CCN1CCN(CCNC(=O)c2ccc3c(c2)NC(=O)/C(=C\c2cccc(Cl)c2)S3)CC1 106%
Cc1ccc(Cc2c(-c3ccc(C)cc3)nc3c4ccccc4ccn23)cc1 109%
O=S(=O)(c1ccc(Cl)cc1)c1nc(-c2ccccc2F)oc1NCCN1CCOCC1 103%
Cc1ccc(S(=O)(=O)N2CCCCC2)cc1NC(=O)c1cccnc1 103%
CCCCN1C(=O)C(CC(=O)NC(c2ccccc2)c2ccccc2)CC(C(=O)N2CCOCC2)=C1C (stereo unspecified) 102%
Cc1ccc2nc(SCC(=O)NC3CCCC3)[nH]c2c1 81.4%
CCOC(=O)c1c(C)[nH]c(C)c1C(=O)COC(=O)/C=C/c1cccc([N+](=O)[O-])c1 98.5%
COc1ccc(NC(=O)CCCOc2ccc(C(C)=O)cc2)cc1S(=O)(=O)N1CCCCC1 109%
C[C@H]1CN([C@@H](C)CO)C(=O)CCCn2nncc2CO[C@@H]1CN(C)Cc1ccc(Oc2ccccc2)cc1 101%
O=C(NCC(F)(F)F)c1ccc(S(=O)(=O)NCCc2ccc3c(c2)OCCO3)cc1 97.1%
COc1ccc(-n2ncc3c(SCC(=O)NNC(C)=O)ncnc32)cc1 102%
CC(C)N=C1CCCC1C(=S)SSC(=S)C1CCCC1=NC(C)C (stereo unspecified) 102%
O=S(=O)(c1ccc(Br)cc1)c1nc(-c2ccccc2)oc1NCc1cccnc1 78.8%
COc1ccc(-c2noc(CCC(=O)N3CCN(c4cccc(C)c4)CC3)n2)cc1 98.6%
O=C(NCCc1cccc(F)c1)C1CC(O)CN1C(=O)Nc1ccccc1 (stereo unspecified) 94.3%
CC1CCN(S(=O)(=O)c2ccc(S(=O)(=O)NCc3cccnc3)cc2)CC1 94.4%
O=C(O)c1ccccc1CSc1nc2ccccc2s1 116%
CC(C)c1cc(C(=O)N(C)C2CCCN(Cc3ccccc3F)C2)n(C)n1 (stereo unspecified) 96.7%
COc1ccc(NC(=O)Cn2nnc(C(=O)NCCc3ccc(OC)c(OC)c3)c2N)cc1 103%
CCOC(=O)C(=Cc1ccccc1)C(=O)c1ccccc1 106%
CC1(C)OC(=O)C2=C(CC(c3ccccc3)OC2CCc2ccccc2)O1 (stereo unspecified) 109%
CCOC(=O)c1cc(-c2sc(NC(=O)c3ccccc3)nc2C)n(-c2ccc(Br)cc2)n1 102%
CN(Cc1ccccc1)C(=O)CCC1CCN(C(=O)c2ccco2)CC1 91.8%
Cc1ccc(C=O)c([B-](F)(F)F)c1 103%
O=C(Nc1cccnc1Cl)c1cc(-c2ccccc2O)on1 92.4%
Cn1c(=O)[nH]c(=O)c2c1[nH]c(=S)n2Cc1ccccc1 99.1%
CC(CNS(=O)(=O)c1ccc(Br)cc1)CN(C)C (stereo unspecified) 102%
NS(=O)(=O)c1ccc(NC(=O)COC(=O)CCc2c[nH]c3ccccc23)cc1 96.4%

Binding (percent of control), active:
O=C(CSc1ccc(C(F)(F)F)cc1[N+](=O)[O-])NCCOc1ccccc1 87.7%
CC(C)c1ccc(NC(=O)C2CCCN(S(=O)(=O)c3cccnc3)C2)cc1 (stereo unspecified) -3.9%
N#Cc1ccc(COC(=O)Cn2nnc(-c3ccccc3)n2)cc1 -1.31%
O=[N+]([O-])c1ccc(N=NNc2ccc([N+](=O)[O-])cc2)cc1 44.4%
COc1ccc(NC(=O)CCCC(=O)c2ccccc2)cc1 72.9%
CCC(=C/c1sc2ccc3ccccc3c2[n+]1C)/C=C1\Sc2ccc3ccccc3c2N1C 75%
O=C(C1=C(O)C(=O)N(Cc2ccccc2)C1c1cccnc1)c1ccco1 (stereo unspecified) 64.8%
CCOc1cc(N2CCOCC2)c(OCC)cc1NC(=O)c1ccc(C)s1 72.7%
COc1ccc(CCNC(=S)N2CCN(S(=O)(=O)c3ccc(F)cc3)CC2)cc1 63.3%
COc1ccc(N2CCN(c3ccc([N+](=O)[O-])cc3Cl)CC2)cc1 -9.48%
CCN(CC)CCn1cnc2c1c(=O)[nH]c(=O)n2Cc1ccccc1 65.2%
CCOc1ccc(NC(=O)c2nc(SCC)ncc2Cl)cc1 62.8%
O=C(N/N=C/c1ccc([N+](=O)[O-])cc1)C(=O)N1CCCC1 -16.9%
Cc1ccc(NC(=O)Cn2sc3ccccc3c2=O)cc1 58.5%
NS(=O)(=O)c1ccc(NC(=O)COC(=O)c2cc3ccccc3oc2=O)cc1 9.15%
Cc1nnc(SCC(=O)Nn2cnnc2)s1 89.8%
O=C(O)c1cc2ccccc2c(=O)s1 53.2%
COCCn1c(C)cc(C2=NNC(=Nc3ccc(F)cc3)SC2)c1C 76.6%

— PubChem BioAssay AID588358 (NMMLSC, 2011)
